# Measurements: PubChem BioAssay (NCATS)
# A number with no mark means an inactive call. Records with an inconclusive call do not appear. A call without a number means that no potency is given here. The source made the active and inactive calls. Calls come from the whole dose curve; as a rule, active = well fitted curve in the direction sought with a large enough effect; inconclusive = small, poorly fitted or top-dose-only effect, or another doubt; inactive = no such curve, though single readings can be large; an effect the other way counts as inactive or inconclusive.
# Legend:
# [1] = system: Zika virus NS2B-NS3 protease; test: Primary screen GU AMC qHTS for Zika virus inhibitors (AID 1347154); note: nearly all actives have a fitted effect of over 70% in size; note: potency is the fitted concentration of half-maximal effect
# Method in brief: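 Unlinked Zika NS2B hydrophilic domain/NS3 protease domain noncovalent complex (25 nM final) in 10 mM Tris-HCl pH 8.0, 0.01% Tween 20, with AMC peptide substrate. Fluorescence (ex 340, em 450 nm) change over 15 min, room temperature; percent inhibition fitted to 4-parameter Hill equation.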
# [2] = Confirmatory screen GU Rhodamine qHTS for Zika virus inhibitors qHTS (AID 1347157); note: nearly all actives have a fitted effect of over 70% in size
# Method in brief: (§1)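 Unlinked NS2B/NS3, 25 nM; Rhod110 peptide, 1.5 microM; compounds, up to 114 microM. Reaction run 15 min at RT in 10 mM Tris-HCl pH 8.0, 0.01% Tween 20; kinetic fluorescence change fitted with a 4-parameter Hill model.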
# [3] = Confirmatory screen NINDS Rhodamine qHTS for Zika virus inhibitors (AID 1347161); note: nearly all actives have a fitted effect of over 60% in size; note: potency is the fitted concentration of half-maximal effect;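 for activity change, negative = inhibition: purified Zika NS2B-NS3 protease with linked NS2B cofactor domain and Rhodamine110 peptide substrate; series mostly up to about 110 µM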
# Method in brief: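 In 10 mM Tris-HCl pH 8.0 containing 0.01% Tween 20, linked NS2B-NS3 protease (25 nM final) is exposed to test compounds for 15 min. Cleavage of 1.5 microM Rhodamine110 substrate is tracked by fluorescence over 15 min.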
# [4] = Tertiary RLuc qRT-PCR qHTS assay for Zika virus inhibitors (AID 1347169); note: top concentration of the series differs between compounds; nearly all actives have a fitted effect of over 55% in size
# Method in brief: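 Inhibition of ZIKV-RLuc replication in Vero cells, read as Renilla luminescence 1-1.5 hrs after live-cell substrate addition, following 48-72 hrs infection at MOI 1-2 in presence of compound.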
# [5] = qHTS to identify inhibitors of the type 1 interferon - major histocompatibility complex class I in skeletal muscle: primary screen against the NCATS Pharmaceutical Collection (AID 1347407);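 note: luminescence of HiBiT knocked into endogenous HLA-B as interferon-induced MHC class I level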
# Method in brief: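 A qHTS format is used: 8-point, 1:5 compound series with 46 uM top final concentration, applied alongside 4 ng/ml IFN-beta to HLA-B*08:01-HiBiT knock-in myoblasts. Luminescence is measured after 24 h treatment.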
# [6] = biological target: Protein phosphatase 1D (Homo sapiens) (UniProt O15297); test: RapidFire Mass Spectrometry qHTS Assay for Modulators of WT P53-Induced Phosphatase 1 (WIP1) (AID 1347424);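 note: amount of dephosphorylated VEPPL-S-QETFS peptide product formed by WIP1; series mostly up to about 63 µM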
# Method in brief: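 Mass-spectrometric measurement of dephosphorylated peptide after a 5 min room-temperature reaction of 10 nM WIP1 with 2 uM phosphopeptide, following 1 h compound preincubation in 30 mM MgCl2 buffer.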
# [7] = biological target: Protein phosphatase 1D (Homo sapiens) (UniProt O15297); test: Rhodamine-PBP qHTS Assay for Modulators of WT P53-Induced Phosphatase 1 (WIP1) (AID 1347425)
# Method in brief: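 Steps: enzyme with Rh-PBP sensor and compounds, room-temperature incubation of 1 hr, baseline read, addition of VEPPL-pS-QETFS (10 uM final), kinetic fluorescence reads at 525/598 nm. Activity equals final minus baseline signal.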
# [8] = system: Zika virus NS2B-NS3 protease (unlinked complex); test: Primary screen GU Rhodamine qHTS for Zika virus inhibitors: Unlinked NS2B-NS3 protease assay (AID 1347159); note: nearly all actives have a fitted effect of over 60% in size
# Method in brief: as §1
# [9] = system: Zika virus NS2B-NS3 protease (linked construct); test: Primary screen NINDS Rhodamine qHTS for Zika virus inhibitors (AID 1347160); details: outcome: dose series up to 57.1 µM unless noted; note: nearly all actives have a fitted effect of over 55% in size
# Method in brief: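 Single-chain NS2B-NS3 protease, 25 nM, pH 8.0; compounds preincubated 15 min. Activity: Rhodamine110 release from 1.5 microM substrate over 15 min, room temperature, data fitted to 4-parameter Hill.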
# [10] = qHTS to identify inhibitors of the type 1 interferon - major histocompatibility complex class I in skeletal muscle: primary screen against the NCATS Mechanism Interrogation Plate v5.0 (MIPE) Libary (AID 1347411); note: nearly all actives have a fitted effect of over 65% in size
# Method in brief: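 Luminescence from CRISPR HiBit-tagged endogenous HLA-B in human myoblasts reported MHC class I level after 24 h of IFN-beta (4 ng/ml) plus compound. Compounds ran as 11-point 1:3 series, top 46 uM final.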
# [11] = biological target: Lysine-specific demethylase 5B (Homo sapiens) (UniProt Q9UGL1); test: Optimization screen for KDM5B Histone Demethylases FDH coupled qHTS against the LOPAC library (AID 1347166)
# Method in brief: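 KDM5BDeltaAP (200nM final) in 50mM HEPES pH 7.5, 0.01% Tween-20 was preincubated with compound for 10 min at room temperature. A substrate mix of 12.5uM H3K4Me3, 25uM a-ketoglutarate, ascorbate, Fe2+, NAD+ and formaldehyde dehydrogenase was then added. NADH fluorescence (340/450 nm) was read initially and after 30 min.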
# [12] = qHTS for inhibitors of adenylyl cyclases using a fission yeast platform: a pilot screen against the NCATS LOPAC library (AID 1347410)
# Method in brief: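 Inhibition of GNAS-stimulated AC9 activity in S. pombe was inferred from derepression of a PKA-repressed fbp1-GFP reporter, measured as cytometric fluorescence after 18 h at 30C with compounds at up to 57 µM.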
# [13] = Validation qHTS assay for inhibitors of Activation Induced Cytidine Deaminase (AID): UDG Counterscreen signal (AID 1347427)
# Method in brief: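 Fluorescence at 560 nm excitation, 665 nm emission reports UDG signal after 250 mM NaOH (2x) addition and 30 min. Enzymes (AID 1 uM, UDG 2 U/mL, at 4/3x) preincubated 10 min with compound, then 4 h with 4x 250 nM DJC20/DJC23 substrate at room temperature.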
# [14] = Vero cells viability qHTS for Zika virus inhibitors (AID 1347167)
# Method in brief: (§2)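 To flag cytotoxic protease inhibitors, viability is measured by ATP-dependent luminescence (CellTiter Glo) after cells attached overnight receive compound for 24 to 48 hours in DMEM with 4% FBS.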
# [15] = HepG2 cells viability qHTS for Zika virus inhibitors (AID 1347168)
# Method in brief: as §2
# Sequence of Protein phosphatase 1D (Homo sapiens) (O15297 whole entry, looked up): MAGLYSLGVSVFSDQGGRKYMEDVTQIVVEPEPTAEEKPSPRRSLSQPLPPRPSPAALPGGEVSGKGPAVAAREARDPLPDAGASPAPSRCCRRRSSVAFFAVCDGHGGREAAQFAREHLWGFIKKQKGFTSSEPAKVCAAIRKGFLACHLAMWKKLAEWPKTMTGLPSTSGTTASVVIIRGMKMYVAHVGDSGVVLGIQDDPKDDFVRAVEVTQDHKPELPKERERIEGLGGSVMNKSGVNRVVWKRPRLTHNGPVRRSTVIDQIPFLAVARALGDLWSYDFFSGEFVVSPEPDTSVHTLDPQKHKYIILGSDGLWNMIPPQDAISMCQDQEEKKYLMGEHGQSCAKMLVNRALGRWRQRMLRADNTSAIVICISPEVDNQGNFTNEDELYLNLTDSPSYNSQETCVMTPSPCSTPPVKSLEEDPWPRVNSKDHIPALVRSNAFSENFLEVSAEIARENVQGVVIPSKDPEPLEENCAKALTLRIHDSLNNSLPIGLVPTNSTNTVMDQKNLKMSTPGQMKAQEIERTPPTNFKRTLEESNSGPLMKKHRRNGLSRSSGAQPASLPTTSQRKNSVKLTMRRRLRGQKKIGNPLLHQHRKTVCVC
# Sequence of Lysine-specific demethylase 5B (Homo sapiens) (Q9UGL1 whole entry, looked up): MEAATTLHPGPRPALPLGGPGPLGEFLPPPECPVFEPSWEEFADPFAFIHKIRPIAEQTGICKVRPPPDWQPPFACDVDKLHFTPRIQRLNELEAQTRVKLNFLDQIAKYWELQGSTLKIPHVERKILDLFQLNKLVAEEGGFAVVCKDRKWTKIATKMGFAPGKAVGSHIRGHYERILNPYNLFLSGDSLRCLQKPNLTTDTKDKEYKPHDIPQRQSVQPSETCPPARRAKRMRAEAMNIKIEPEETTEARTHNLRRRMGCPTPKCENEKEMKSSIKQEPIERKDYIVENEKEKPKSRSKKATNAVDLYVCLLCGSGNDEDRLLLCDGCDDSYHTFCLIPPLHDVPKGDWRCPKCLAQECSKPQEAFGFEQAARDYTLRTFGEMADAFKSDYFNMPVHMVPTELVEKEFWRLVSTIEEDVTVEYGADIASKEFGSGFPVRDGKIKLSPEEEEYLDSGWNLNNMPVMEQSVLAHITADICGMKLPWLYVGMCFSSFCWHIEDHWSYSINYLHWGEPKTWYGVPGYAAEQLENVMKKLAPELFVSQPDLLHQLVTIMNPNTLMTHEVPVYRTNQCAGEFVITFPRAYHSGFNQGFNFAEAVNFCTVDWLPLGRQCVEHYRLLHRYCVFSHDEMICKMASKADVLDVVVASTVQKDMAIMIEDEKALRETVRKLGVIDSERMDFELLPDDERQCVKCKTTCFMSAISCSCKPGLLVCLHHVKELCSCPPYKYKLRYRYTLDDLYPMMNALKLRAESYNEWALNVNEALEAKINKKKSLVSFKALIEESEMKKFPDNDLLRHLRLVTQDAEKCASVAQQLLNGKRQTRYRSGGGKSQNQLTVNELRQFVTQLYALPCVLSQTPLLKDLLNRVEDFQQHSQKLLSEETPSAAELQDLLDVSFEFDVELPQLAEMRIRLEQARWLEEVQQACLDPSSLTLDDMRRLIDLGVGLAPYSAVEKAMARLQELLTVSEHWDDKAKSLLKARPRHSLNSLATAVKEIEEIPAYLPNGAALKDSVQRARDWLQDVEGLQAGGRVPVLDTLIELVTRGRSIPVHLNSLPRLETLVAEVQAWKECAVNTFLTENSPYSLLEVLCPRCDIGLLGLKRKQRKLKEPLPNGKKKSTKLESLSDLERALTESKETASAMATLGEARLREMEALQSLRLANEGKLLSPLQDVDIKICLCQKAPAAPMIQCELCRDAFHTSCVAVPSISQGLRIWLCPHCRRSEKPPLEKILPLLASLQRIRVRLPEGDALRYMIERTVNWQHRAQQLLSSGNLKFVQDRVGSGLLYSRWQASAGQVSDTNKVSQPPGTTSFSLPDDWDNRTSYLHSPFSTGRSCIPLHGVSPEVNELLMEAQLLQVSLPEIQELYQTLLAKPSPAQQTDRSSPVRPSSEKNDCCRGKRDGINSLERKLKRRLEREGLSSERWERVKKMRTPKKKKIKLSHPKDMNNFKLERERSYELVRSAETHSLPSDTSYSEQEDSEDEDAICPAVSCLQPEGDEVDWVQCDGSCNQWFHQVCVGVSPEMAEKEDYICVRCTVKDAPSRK
smiles,measurement,setting,value
O=C(CCCCC(=O)Nc1c(I)cc(I)c(C(=O)O)c1I)Nc1c(I)cc(I)c(C(=O)O)c1I,Potency,[1],inactive
same,Potency,[2],inactive
same,Potency,[3],inactive
same,"activity change, negative = inhibition",[4],2.99% [at 5.25 µM]
same,Potency,[5],inactive
same,Potency,[6],inactive
same,outcome,[7],inactive
CC(=O)Oc1ccc(C2(c3ccc(OC(C)=O)cc3)Oc3ccccc3NC2=O)cc1,Potency,[1],inactive
same,Potency,[8],inactive
same,outcome,[9],inactive
same,Potency,[6],inactive
CCC(C(=O)NC(=O)NC(C)=O)c1ccccc1 (stereo not given),Potency,[1],inactive
same,Potency,[8],inactive
same,outcome,[9],inactive
same,Potency,[5],inactive
same,Potency,[6],inactive
same,outcome,[7],inactive
O=C1CC[C@H](C(=O)N2CCCCC2)N1,Potency,[1],inactive
same,Potency,[8],inactive
same,outcome,[9],inactive
same,Potency,[5],inactive
same,Potency,[6],inactive
same,outcome,[7],inactive
CCCCNc1ccc(C(=O)OCCN(CC)CC)cc1,Potency,[1],inactive
same,Potency,[8],inactive
same,outcome,[9],inactive
same,Potency,[5],inactive
same,Potency,[6],inactive
same,outcome,[7],inactive
CC(=O)Nc1ccn(C2COC(COC(=O)c3ccccc3)O2)c(=O)n1 (stereo not given),Potency,[1],inactive
same,Potency,[8],inactive
same,outcome,[9],inactive
same,Potency,[5],inactive
same,Potency,[6],inactive
same,outcome,[7],inactive
CO[C@]1(NC(=O)CSC(F)F)C(=O)N2C(C(=O)O)=C(CSc3nnnn3CCO)CO[C@H]21,Potency,[1],inactive
same,Potency,[8],inactive
same,outcome,[9],inactive
same,Potency,[5],inactive
same,Potency,[6],inactive
same,outcome,[7],inactive
O=C(CCCCCCCCC#CI)Oc1ccccc1,Potency,[1],inactive
same,Potency,[8],inactive
same,outcome,[9],inactive
same,Potency,[5],inactive
same,Potency,[6],inactive
same,outcome,[7],inactive
O=C(CCC1CCN(Cc2ccccc2)CC1)c1ccc2c(c1)NCCCC2,Potency,[1],inactive
same,Potency,[8],inactive
same,outcome,[9],inactive
same,Potency,[5],inactive
same,Potency,[6],inactive
same,outcome,[7],inactive
O=C(O)Cn1c(=O)n(Cc2ccc(Br)cc2F)c(=O)c2ccc(Cl)cc21,Potency,[1],inactive
same,Potency,[5],inactive
same,Potency,[6],inactive
COc1cc(NS(=O)(=O)c2ccc(N)cc2)nc(C)n1,Potency,[1],inactive
same,outcome,[9],inactive
same,Potency,[5],inactive
same,Potency,[6],inactive
same,outcome,[7],inactive
O=C(O)[C@H](O)[C@@H](O)[C@H](O[C@@H]1O[C@H](CO)[C@H](O)[C@H](O)[C@H]1O)[C@H](O)CO,Potency,[1],inactive
same,Potency,[5],inactive
same,Potency,[10],inactive
same,Potency,[6],inactive
same,outcome,[7],inactive
CN1[C@@H]2CC[C@H]1CC(NC(=O)n1c(=O)[nH]c3ccccc31)C2 (stereo not given in full),Potency,[1],inactive
same,outcome,[9],inactive
same,Potency,[5],inactive
same,Potency,[6],inactive
same,outcome,[7],inactive
CN1CCCN=C1/C=C/c1cccs1,Potency,[1],inactive
same,Potency,[5],inactive
same,Potency,[10],inactive
same,Potency,[6],inactive
same,outcome,[7],inactive
Cc1oc(-c2ccccc2)nc1CCC(=O)c1ccc(CC2SC(=O)NC2=O)cc1 (stereo not given),Potency,[1],inactive
same,Potency,[5],inactive
Cc1ccc(C(C)OC(=O)C2(C)CCC(C(=O)O)C2(C)C)cc1 (stereo not given),Potency,[1],inactive
same,Potency,[5],inactive
same,Potency,[6],inactive
same,outcome,[7],inactive
CCCc1c2oc(C(=O)O)cc(=O)c2cc2c(=O)cc(C(=O)O)n(CC)c12,Potency,[1],inactive
same,Potency,[5],inactive
same,Potency,[6],inactive
same,outcome,[7],inactive
CCc1cc(S(=O)(=O)O)c2cc(C(C)C)cccc1-2,Potency,[1],inactive
same,Potency,[5],inactive
same,Potency,[6],inactive
Cn1cnc2c(NCc3ccccc3)nc(NCCO)nc21,Potency,[1],inactive
same,outcome,[11],inactive
same,outcome,[12],inactive
same,outcome,[13],inactive
O=C(O)C(=O)Nc1cccc(-c2nn[nH]n2)c1,Potency,[1],inactive
same,Potency,[5],inactive
same,Potency,[10],inactive
same,Potency,[6],inactive
same,outcome,[7],inactive
O=C1OC2(c3ccccc31)c1cc(I)c(O)c(I)c1Oc1c2cc(I)c(O)c1I,Potency,[1],16.1 µM (active)
same,Potency,[3],17.8 µM (active)
same,"activity change, negative = inhibition",[4],6.31% [at 1.74 µM]
C[C@H](CN1CCCC1)C(=O)c1ccc(C(F)(F)F)cc1,Potency,[1],inactive
same,outcome,[9],inactive
same,Potency,[5],inactive
same,Potency,[6],inactive
same,outcome,[7],inactive
Nc1cccc2c(N)cccc12,Potency,[1],36.9 µM (active)
same,Potency,[5],inactive
C[N+]1(CC2COC(c3ccccc3)(c3ccccc3)O2)CCCCC1 (stereo not given),Potency,[1],inactive
same,outcome,[9],inactive [at 33.1 µM]
same,Potency,[5],inactive
same,Potency,[6],inactive
same,outcome,[7],inactive
C[C@H]1C[C@H]2[C@@H]3CCC4=CC(=O)C=C[C@]4(C)[C@H]3C(=O)C[C@]2(C)[C@@]1(O)C(=O)CO,Potency,[1],inactive
same,Potency,[5],inactive
same,Potency,[10],inactive
same,Potency,[6],inactive
same,outcome,[7],inactive
COC(=O)c1cc(Cl)ccc1OC,Potency,[1],inactive
same,Potency,[5],inactive
same,Potency,[6],inactive
same,outcome,[7],inactive
CNC[C@H](O)[C@@H](O)[C@H](O)[C@H](O)CO,Potency,[1],inactive
same,Potency,[5],inactive
same,Potency,[10],inactive
same,Potency,[6],inactive
same,outcome,[7],inactive
CCNC(=O)NCCCOc1cccc(CN2CCCCC2)c1,Potency,[1],inactive
same,outcome,[9],inactive
same,Potency,[5],inactive
same,Potency,[6],inactive
same,outcome,[7],inactive
CCCCCOc1ccc(C2SC(=O)NC2=O)cc1OCC (stereo not given),Potency,[1],inactive
same,Potency,[5],inactive
CN1CC(=O)N2[C@H](c3ccc4c(c3)OCO4)c3[nH]c4ccccc4c3C[C@@H]2C1=O,Potency,[1],inactive
same,Potency,[5],inactive
same,Potency,[10],inactive
same,Potency,[6],inactive
same,outcome,[7],inactive
OCCOCCN1CCN(C(c2ccccc2)c2ccc(Cl)cc2)CC1 (stereo not given),Potency,[1],inactive
same,Potency,[5],inactive
Cc1nc(C2CCCCC2)c(-c2ccc(S(N)(=O)=O)c(F)c2)o1,Potency,[1],14.4 µM (active)
same,outcome,[14],inactive
same,outcome,[15],inactive
same,Potency,[6],inactive
same,outcome,[7],inactive
Cc1c(C)c2c(c(C)c1OC(=O)CCC(=O)OCCO)CC[C@@](C)(CCC[C@H](C)CCC[C@H](C)CCCC(C)C)O2,Potency,[1],inactive
same,Potency,[5],inactive
same,Potency,[6],inactive
same,outcome,[7],inactive
CC1(C)O[C@@H]2C[C@H]3[C@@H]4CCC5=CC(=O)C=C[C@]5(C)[C@@]4(F)[C@@H](O)C[C@]3(C)[C@]2(C(=O)CO)O1,Potency,[1],inactive
same,Potency,[5],inactive
same,Potency,[10],inactive
same,Potency,[6],inactive
same,outcome,[7],inactive
